Results on eleven compounds are retold here after PubChem BioAssay.

Each structure is given as a SMILES string. Calls of active or inactive are those of the source.

The nature of experiment [1]: optical density shifts of acrAB sulA E. coli – strain DRC41, OD650, 48 h, E. coli filamentation inducer project, primary screen (AID 1152).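 Also: E. coli MC1000 strain DRC41 lacking acrAB efflux pump and sulA.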 Particulars: higher = more signal, called active from +8 up or from −8 down.
A short description of experiment [2]: probe aLefty1 binding on compound microarray – biochemical, small-molecule microarray, 635/667 nm fluorescence, primary screen (AID 1153).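 Also: score merges spot fluorescence with signal-to-noise ratio from the scanned slide images.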 Particulars: higher = more signal.
Experiment [3] in a line: plasmodial surface anion channel blockers, osmotic lysis – cell-based, P. falciparum Indochina, OD700, 1 h, primary screen (AID 1154). Conditions: P. falciparum Indochina infected RBC osmotic lysis, higher = more signal, called active from +8 up or from −8 down.
The nature of experiment [4]: plasmodial surface anion channel blockers, osmotic lysis – cell-based, P. falciparum Indochina, OD700, 2 h, primary screen (AID 1155).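 Also: lysis reports solute entry through the parasite surface anion channel PSAC.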 Conditions: P. falciparum Indochina infected erythrocytes, higher = more signal, called active from +8 up or from −8 down.
Experiment [5] is described as follows: changes in parasitized red cell lysis, either direction – P. falciparum Indochina, OD700, 3 h, PSAC antagonist project, primary screen (AID 1156). Conditions: P. falciparum-infected erythrocytes, osmotic lysis, higher = more signal, called active from +8 up or from −8 down.
The nature of experiment [6]: plasmodial surface anion channel blockers, osmotic lysis – cell-based, P. falciparum Indochina, OD700, 18 h, primary screen (AID 1157). Conditions: P. falciparum Indochina infected erythrocytes, osmotic lysis OD700, 18 h; higher = more signal, called active from +8 up or from −8 down.
Experiment [7] in a line: S6 kinase pathway phospho-S6 level changes – cell-based, A549, cytoblot, luminescence, serum-stimulated, primary screen (AID 1158).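 Also: serum-stimulated A549 lung adenocarcinoma cells; signal is phosphorylated S6 detected by cytoblot immunostaining with HRP secondary.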 Conditions: 5 h, higher = more signal.
Experiment [8] concerns the target NADPH oxidase 2 (Homo sapiens) (UniProt P04839). Briefly: compounds shifting NOX2 Amplex Red fluorescence – cell-based, HEK293-NOX2, PMA-stimulated, NOX inhibitor project, primary screen (AID 1159). Also: test concentration not given here. Particulars: 45 min, higher = more signal, called active from +8 up or from −8 down.
Experiment [9] has as its target NADPH oxidase 4 (Homo sapiens) (UniProt Q9NPH5). Briefly: compounds shifting NOX4 Amplex Red fluorescence – cell-based, HEK293-NOX4, tetracycline-induced, NOX inhibitor project, primary screen (AID 1160). Particulars: HEK293-NOX4, Amplex Red H2O2 fluorescence, 45 min; higher = more signal, called active from +8 up or from −8 down.
For experiment [10], the target named is NADPH oxidase 5 (Homo sapiens) (UniProt Q96PH1). The experiment is described as follows: compounds shifting NOX5 Amplex Red fluorescence – cell-based, HEK293-NOX5, NOX inhibitor project, primary screen (AID 1161). Particulars: HEK293-NOX5, ionomycin, 45 min, higher = more signal.
Sequence of NADPH oxidase 5 (Homo sapiens) (Q96PH1 whole entry, looked up): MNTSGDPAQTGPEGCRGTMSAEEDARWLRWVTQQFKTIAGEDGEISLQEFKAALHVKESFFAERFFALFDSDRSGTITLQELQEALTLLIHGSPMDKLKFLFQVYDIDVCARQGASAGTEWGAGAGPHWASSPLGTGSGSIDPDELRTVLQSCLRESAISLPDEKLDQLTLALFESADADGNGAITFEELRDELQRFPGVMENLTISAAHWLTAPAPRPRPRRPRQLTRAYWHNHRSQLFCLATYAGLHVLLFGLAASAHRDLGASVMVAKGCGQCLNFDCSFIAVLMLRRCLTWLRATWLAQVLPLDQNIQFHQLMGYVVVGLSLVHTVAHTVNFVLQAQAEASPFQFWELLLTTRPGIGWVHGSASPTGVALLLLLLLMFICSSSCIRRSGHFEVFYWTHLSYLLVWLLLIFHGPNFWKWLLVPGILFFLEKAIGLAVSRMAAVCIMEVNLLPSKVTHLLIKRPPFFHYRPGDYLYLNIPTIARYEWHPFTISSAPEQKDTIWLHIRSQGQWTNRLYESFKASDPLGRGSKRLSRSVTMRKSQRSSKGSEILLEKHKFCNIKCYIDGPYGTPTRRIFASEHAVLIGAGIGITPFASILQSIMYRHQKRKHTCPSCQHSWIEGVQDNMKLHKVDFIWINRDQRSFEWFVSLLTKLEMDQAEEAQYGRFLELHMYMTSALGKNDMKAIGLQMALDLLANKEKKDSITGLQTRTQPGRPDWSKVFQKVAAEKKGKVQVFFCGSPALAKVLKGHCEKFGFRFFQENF

Sequence of NADPH oxidase 4 (Homo sapiens) (Q9NPH5 whole entry, looked up): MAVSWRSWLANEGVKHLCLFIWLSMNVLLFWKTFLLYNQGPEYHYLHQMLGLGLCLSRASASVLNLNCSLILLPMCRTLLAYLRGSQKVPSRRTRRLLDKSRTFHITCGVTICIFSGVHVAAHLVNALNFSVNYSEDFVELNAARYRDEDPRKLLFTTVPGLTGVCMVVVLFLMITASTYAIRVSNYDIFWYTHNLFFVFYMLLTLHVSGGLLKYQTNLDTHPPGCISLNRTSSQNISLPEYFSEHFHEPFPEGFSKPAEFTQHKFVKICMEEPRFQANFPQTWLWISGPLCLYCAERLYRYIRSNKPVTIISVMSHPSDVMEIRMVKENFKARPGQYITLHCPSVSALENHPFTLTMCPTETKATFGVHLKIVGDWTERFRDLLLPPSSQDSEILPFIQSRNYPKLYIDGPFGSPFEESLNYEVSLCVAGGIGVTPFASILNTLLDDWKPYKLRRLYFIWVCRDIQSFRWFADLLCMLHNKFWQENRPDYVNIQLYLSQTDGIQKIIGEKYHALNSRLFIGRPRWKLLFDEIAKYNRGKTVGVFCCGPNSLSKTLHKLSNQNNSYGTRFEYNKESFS
Sequence of NADPH oxidase 2 (Homo sapiens) (P04839 whole entry, looked up): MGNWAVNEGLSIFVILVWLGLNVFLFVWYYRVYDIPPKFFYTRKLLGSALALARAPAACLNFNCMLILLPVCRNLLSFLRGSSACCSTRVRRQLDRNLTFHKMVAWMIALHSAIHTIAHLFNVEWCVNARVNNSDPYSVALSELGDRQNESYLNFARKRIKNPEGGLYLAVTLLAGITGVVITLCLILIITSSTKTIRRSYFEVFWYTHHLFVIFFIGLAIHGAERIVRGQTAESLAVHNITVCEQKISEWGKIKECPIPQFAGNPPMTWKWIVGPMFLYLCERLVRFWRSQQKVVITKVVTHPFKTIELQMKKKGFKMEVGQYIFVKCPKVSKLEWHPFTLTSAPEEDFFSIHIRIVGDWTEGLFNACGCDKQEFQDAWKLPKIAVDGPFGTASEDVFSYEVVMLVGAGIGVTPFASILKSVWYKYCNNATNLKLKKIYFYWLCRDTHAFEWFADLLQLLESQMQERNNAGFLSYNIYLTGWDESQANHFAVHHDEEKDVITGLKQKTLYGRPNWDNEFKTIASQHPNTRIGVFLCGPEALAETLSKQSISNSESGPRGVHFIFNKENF

For `O=C1O[C@@H](c2ccccc2)[C@@H](c2ccccc2)N2[C@@H](c3ccc(O)cc3)[C@]3(C(=O)Nc4ccc(C#CC5=CCCCC5)cc43)[C@@H](C(=O)NC[C@H](O)c3ccccc3)[C@H]12`, the z-score is 1.22 (inactive) in experiment [1]; 0.622 (inactive) in experiment [3]; 0.347 (inactive) in experiment [4]; -0.853 (inactive) in experiment [5]; 0.933 (inactive) in experiment [6]; 0.0825 in experiment [7]. Besides, the z-score in [8] was 1.22 (inactive); in experiment [9] it was 0.53 (inactive); in [10], 0.909. The composite z-score in experiment [2] was determined as 0.15.
`[N-]=[N+]=Nc1ccccc1[C@H]1OC(c2ccc(OCCCO)cc2)=N[C@@]1(Cc1ccccc1)C(=O)N1CCCCC1`: the z-score in experiment [1] was 0.546 (inactive); in experiment [3], 31.2 (active); in [4], 27.9 (active); in [5], 2.35 (inactive); in experiment [6] it was 8.26 (active); in experiment [7], 0.583. Further, the z-score in experiment [8] is -1.52 (inactive); in experiment [9], 0.804 (inactive); in experiment [10], 1.62. In experiment [2], this compound gave a composite z-score of 0.51.
For the compound `CN(C)CCCNC(=O)[C@@]1(c2ccc([N+](=O)[O-])cc2)CC(=O)N(CC23CC4CC(CC(C4)C2)C3)[C@@H]1c1ccc(CO)cc1I`, the z-score was -5.6 (inactive) in experiment [1]; 11.4 (active) in [3]; 2.32 (inactive) in [4]; -8.44 (active) in [5]; 0.352 (inactive) in experiment [6]; -2.32 in experiment [7]. In addition, the z-score in experiment [8] is -10.3 (active); in [9] it was -5.46 (inactive); in experiment [10], -7.32. In [2], this compound displayed a composite z-score of 0.198.
For `CCCCCCCCCCC(O)C1C=CC2C(=O)N(C)C(=O)C2N1Nc1ccc([N+](=O)[O-])cc1[N+](=O)[O-]` (stereo not given), the z-score in experiment [1] is -1.97 (inactive); in experiment [3], 13.8 (active); in experiment [4] it was 4.31 (inactive); in experiment [5] it was -0.607 (inactive); in experiment [6], 2.59 (inactive); in experiment [7], -0.506. Besides, the z-score in experiment [8] was 0.402 (inactive); in experiment [9] it was 0.328 (inactive); in experiment [10] it was -0.414. For the same compound, the composite z-score in experiment [2] is 0.407.
As for `COc1ccc([Si](C)(C)[C@@H]2[C@@H](CC(=O)N(CCO)Cc3ccccc3)O[C@]3(C(=O)N(c4ccccc4)c4ccccc43)[C@H]2C)cc1`, the z-score is 1.3 (inactive) in experiment [1]; 9.05 (active) in [3]; 1.2 (inactive) in experiment [4]; -1.43 (inactive) in experiment [5]; 0.303 (inactive) in experiment [6]; 1.73 in experiment [7]. Further, the z-score is -0.0719 (inactive) in experiment [8], 0.574 (inactive) in experiment [9] and -1.55 in experiment [10]. The same compound yielded a composite z-score in experiment [2] of 0.201.
`CC(C)N1CC=CC23O[C@@H]4C=CCOC(=O)[C@@H]4[C@H]2C(=O)N(CCCO)[C@@H]3C1=O` (stereo not given in full): the z-score in experiment [1] was 2.97 (inactive); in experiment [3], 1.08 (inactive); in experiment [4], 0.0983 (inactive); in [5] it was 0.976 (inactive); in experiment [6] it was -0.137 (inactive); in [7] it was 1.89. Also, the z-score in experiment [8] is 0.0484 (inactive); in [9] it was -1.52 (inactive); in experiment [10] it was -1.36. Also, in [2], the composite z-score is -0.14.
With `COc1cc2c(cc1OC)CN(C(=O)[C@@H]1[C@H]3C(=O)O[C@H](c4ccccc4)[C@H](c4ccccc4)N3[C@H](c3ccc(OCCO)cc3)[C@@]13C(=O)Nc1ccc(C#CC4(O)CCCCCC4)cc13)CC2`, the z-score was 3.13 (inactive) in [1]; 4.33 (inactive) in experiment [3]; 1.05 (inactive) in experiment [4]; 0.785 (inactive) in experiment [5]; -1.27 (inactive) in experiment [6]; 2.48 in experiment [7]. Besides, the values for the z-score in experiment [8], in experiment [9] and in experiment [10] were 0.737 (inactive), 0.802 (inactive) and 1.82, respectively. The composite z-score in [2] was 0.246.
`COc1ccc(C(O)C2C=CC3C(=O)N(c4ccccc4)C(=O)C3N2Nc2ccc([N+](=O)[O-])cc2)cc1` (stereo not given): the z-score was -1.35 (inactive) in [1]; 14.3 (active) in experiment [3]; 2.49 (inactive) in experiment [4]; 0.547 (inactive) in experiment [5]; 1.24 (inactive) in experiment [6]; -0.727 in [7]. The z-score in experiment [8] was -0.897 (inactive); in experiment [9] it was -2.79 (inactive); in experiment [10], -2.72. In experiment [2], the composite z-score was found to be 0.987.
Take `C[C@H]1NC(=O)[C@@]23C(=O)N[C@@H](Cc4ccccc4)C2[C@H](C)[C@@]2(C)O[C@H]2C3/C=C/C/C=C\CNC(=O)[C@H](Cc2ccccc2)NC1=O` (stereo not given in full): the z-score in experiment [1] was -0.213 (inactive); in experiment [3], 0.874 (inactive); in experiment [4], 0.577 (inactive); in experiment [5], 0.395 (inactive); in [6], 0.33 (inactive); in experiment [7] it was -0.271. Besides, the z-score in experiment [8] is 1.63 (inactive); in experiment [9] it was -1.2 (inactive); in [10] it was 0.201. The compound further returned a composite z-score in experiment [2] of -0.0378.
For the compound `CC(C)C[C@@H]1NC(=O)[C@@H]2C[C@H](C(=O)NCCCCN(C)C)[C@H](c3cccc(OCCO)c3)N2C1=O`, the z-score is 0.471 (inactive) in experiment [1]; 4.21 (inactive) in experiment [3]; 0.239 (inactive) in experiment [4]; 0.931 (inactive) in experiment [5]; 0.128 (inactive) in [6]; 0.422 in [7]. For the same compound, the results for the z-score in experiment [8], in [9] and in experiment [10] were 1.46 (inactive), 1.13 (inactive) and 0.903, respectively. Moreover, the composite z-score in experiment [2] was determined as 0.0945.
For `C=CCNC(=O)[C@H]1[C@@H]2C(=O)O[C@@H](c3ccccc3)[C@@H](c3ccccc3)N2[C@@H](c2ccc(O)cc2)[C@]12C(=O)Nc1ccc(C#CC3(O)CCCCCC3)cc12`, the z-score was -1.14 (inactive) in experiment [1]; 1.79 (inactive) in experiment [3]; 0.749 (inactive) in [4]; 0.514 (inactive) in experiment [5]; 0.319 (inactive) in experiment [6]; 0.356 in [7]. The z-score in experiment [8] is 1.71 (inactive); in experiment [9], 0.772 (inactive); in experiment [10], 1.06. For the same compound, the composite z-score in [2] was 0.898.
